# Assay results from the supplement of paper PMC12024424.
# Structures can show the parent of a compound that is named as a salt.
# Test system: Staphylococcus aureus Sa2 (MRSA, cystic fibrosis isolate)
# Assay: growth reduction vs untreated control (viable cell count); higher = stronger antibacterial activity; extreme values may be limits of the assay
# Conditions: 0.1 mM; 24 h
# Protocol: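 Single-dose screen of the MedChem Express Drug Repurposing Library (0.1 mM, 1% DMSO) against planktonic MRSA S. aureus Sa2 (CF isolate) in TSB in 96-well plates, 37 °C aerobic, 24 h. Assays were run in triplicate and repeated twice.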
row,SMILES,growth reduction [%]
1,CS(=O)(=O)c1ccc([C@@H](O)[C@@H](CF)NC(=O)C(Cl)Cl)cc1 [Florfenicol],100
2,CC(C)(C)C(=O)Oc1ccc(S(=O)(=O)Nc2ccccc2C(=O)NCC(=O)O)cc1 [Sivelestat (sodium)],93
3,O=C(O)C[C@H]1CCc2c1[nH]c1ccc(OCc3ccc(C4CCCC4)c(C(F)(F)F)c3)cc21 [Etrasimod],100
4,O=C(O)Cc1cc(I)c(Oc2ccc(O)c(I)c2)c(I)c1 [Tiratricol],100
5,CC(C)N(CCCCOCC(=O)NS(C)(=O)=O)c1cnc(-c2ccccc2)c(-c2ccccc2)n1 [Selexipag],100
6,COc1cc([C@@H]2c3cc4c(cc3[C@@H](O[C@@H]3O[C@@H]5CO[C@@H](c6cccs6)O[C@H]5[C@H](O)[C@H]3O)[C@H]3COC(=O)[C@H]23)OCO4)cc(OC)c1O [Teniposide],100
7,Clc1ccc(COC(Cn2ccnc2)c2ccc(Cl)cc2Cl)cc1 (stereo not given) [Econazole (nitrate)],100
8,COc1cccc(Nc2ncnn3ccc(CN4CC[C@@H](N)[C@H](O)C4)c23)c1,94
9,COCc1c(C(C)C)nc(C(C)C)c(/C=C/[C@@H](O)C[C@@H](O)CC(=O)O)c1-c1ccc(F)cc1 [Cerivastatin (sodium)],99
10,O=C(O)c1ccc2nc(-c3cc(Cl)cc(Cl)c3)oc2c1 [Tafamidis meglumine],98
11,CC(C)(C)NC(=O)N[C@H](C(=O)N1C[C@H]2[C@@H]([C@H]1C(=O)NC(CC1CCC1)C(=O)C(N)=O)C2(C)C)C(C)(C)C (stereo not given in full) [Boceprevir],92
12,CC1=C(/C=C/C(C)=C/C=C/C(C)=C/C(=O)Nc2ccc(O)cc2)C(C)(C)CCC1 [Fenretinide],100
13,Cc1ccc(C(=O)Nc2ccc(CN3CCN(C)CC3)c(C(F)(F)F)c2)cc1C#Cc1cnc2[nH]ncc2c1,100
14,C=C[C@@H]1C[C@]1(NC(=O)[C@@H]1C[C@@H]2CN1C(=O)[C@H](C(C)(C)C)NC(=O)O[C@@H]1C[C@H]1CCCCCc1nc3ccc(OC)cc3nc1O2)C(=O)NS(=O)(=O)C1CC1 [Grazoprevir],100
15,Cn1cc(-c2ccncc2)c(-c2ccc(OCc3ccc4ccccc4n3)cc2)n1 [Mardepodect (hydrochloride)],97
16,O=C(O)Cc1ccc(Cc2cc(-c3cccc(Cl)c3)nc(C(F)(F)F)c2)cc1,100
17,O=C(OCC(O)CO)c1ccccc1Nc1ccnc2cc(Cl)ccc12 (stereo not given) [Glafenine],100
18,CC1(S(=O)(=O)O)CC(=O)c2ccccc2C1=O (stereo not given) [Menadione bisulfite (sodium)],100
19,CCCCCCNC(=O)n1cc(F)c(=O)[nH]c1=O [Carmofur],100
20,COc1cccc2c1c(O)c(C(=O)N(C)c1ccc(C(F)(F)F)cc1)c(=O)n2C [Tasquinimod],98
21,CC1(C)CC=C(c2nc(C3CC(C)(C)OC(C)(C)C3)ccc2NC(=O)c2nc(C#N)c[nH]2)CC1 [Edicotinib],100
22,CN(Cc1cnc2nc(N)nc(N)c2n1)c1ccc(C(=O)N[C@@H](CCC(=O)O)C(=O)O)cc1 [Methotrexate],95
23,Cc1ncc(NC(=O)c2ccc(CN3CCN(C)CC3)c(C(F)(F)F)c2)cc1Nc1nccc(-c2cccnc2)n1 [Flumatinib],100
24,CCCCc1oc2ccccc2c1C(=O)c1cc(I)c(OCCN(CC)CC)c(I)c1 [Amiodarone (hydrochloride)],98
25,CCOC(=O)N1CCC(=C2c3ccc(Cl)cc3CCc3cccnc32)CC1 [Loratadine],100
26,C[C@H](CCC(=O)O)[C@H]1CC[C@H]2[C@@H]3CC[C@@H]4C[C@H](O)CC[C@]4(C)[C@H]3C[C@H](O)[C@]12C [Deoxycholic acid],100
27,CC(C)COc1ccc(CNC(=O)N(Cc2ccc(F)cc2)C2CCN(C)CC2)cc1 [Pimavanserin],100
28,Cc1ccc(-n2[nH]c(C)c(N=Nc3cccc(-c4cccc(C(=O)O)c4)c3O)c2=O)cc1C [Eltrombopag],100
29,COc1cc(C(=O)NS(=O)(=O)c2ccccc2C)ccc1Cc1cn(C)c2ccc(NC(=O)OC3CCCC3)cc12 [Zafirlukast],100
30,CCN1CCN(c2ccc(Nc3cc(N(C)C(=O)Nc4c(Cl)c(OC)cc(OC)c4Cl)ncn3)cc2)CC1 [Infigratinib],100
